Data as given in PubChem BioAssay AID652020 (National Center for Advancing Translational Sciences (NCATS), 2013).
Some of the results follow. Inconclusive results are not listed. Calls of active or inactive are those of the source. Calls come from the whole dose curve; as a rule, active = well fitted curve in the direction sought with a large enough effect; inconclusive = small, poorly fitted or top-dose-only effect, or another doubt; inactive = no such curve, though single readings can be large or run the other way.

Target: Glutathione reductase, mitochondrial (Homo sapiens) (UniProt P00390)
Assay: qHTS Assay for Inhibitors of Mammalian Selenoprotein Thioredoxin Reductase 1 (TrxR1): Counterassay in Glutathione Reductase (GR)
Conditions: purified GR, DTNB reduction absorbance 405 nm kinetic; series mostly up to 57.1 µM
Source text: The selenoprotein thioredoxin reductase (TrxR; EC 1.8.1.9) is a FAD containing homodimeric pyridine nucleotide-disulfide oxidoreductase with many cellular roles. Together with NADPH and its prime substrate thioredoxin (Trx), the enzyme forms the core of the Trx system. The mammalian Trx system exerts a wide spectrum of functions including redox regulation, antioxidant defense, regulation of transcription factors as well as support of cell growth and replication. Many of these functions involve the reduction of Trx, which may subsequently reduce a number of different substrates including ribonucleotide reductase, peroxiredoxins or NFkB. Mammalian TrxR itself also has a broad substrate specificity, reducing both protein and non-protein substrates, including low molecular weight compounds such as dehydroascorbate, lipoic acid, ubiquinone, and juglone. […]
Three microliters of reagents (100 microM NADPH and 60 nM hGR or 100 microM NADPH as no-enzyme control) was dispensed into 1,536-well black clear-bottomed plates (Buffer: 0.1 M potassium phosphate, pH 7.4/10 mM EDTA, 0.01 % Tween-20). […] The plate was transferred to a ViewLux high-throughput CCD imager (Perkin-Elmer, Wellesley, MA) where kinetic measurements (one read per 5 min for 6 reads, total time 25 min) of the TNB absorbance was acquired using a 405 excitation filter.

Chain of Glutathione reductase, mitochondrial (Homo sapiens) (P00390 whole entry, looked up): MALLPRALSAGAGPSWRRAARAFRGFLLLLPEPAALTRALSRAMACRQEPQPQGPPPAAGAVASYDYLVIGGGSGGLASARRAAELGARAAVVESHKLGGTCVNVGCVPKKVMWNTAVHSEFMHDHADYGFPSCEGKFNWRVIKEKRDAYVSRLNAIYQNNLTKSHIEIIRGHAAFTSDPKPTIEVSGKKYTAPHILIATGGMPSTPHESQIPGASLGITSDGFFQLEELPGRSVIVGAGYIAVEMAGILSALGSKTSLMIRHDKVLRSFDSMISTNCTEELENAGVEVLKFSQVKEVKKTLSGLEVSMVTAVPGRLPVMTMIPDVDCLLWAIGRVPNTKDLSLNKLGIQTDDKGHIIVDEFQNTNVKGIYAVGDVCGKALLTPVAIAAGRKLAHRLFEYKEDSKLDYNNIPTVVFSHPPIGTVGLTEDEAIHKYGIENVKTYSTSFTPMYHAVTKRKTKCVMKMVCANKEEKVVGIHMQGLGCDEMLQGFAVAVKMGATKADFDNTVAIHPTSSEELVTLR

COc1ccc(-c2nc(CS(=O)CC(=O)N3CCC4(CC3)OCCO4)c(C)o2)cc1 (stereo unspecified)
outcome: inactive
